Shown is part of a subset that was picked to be rich in hits.
ERK EGF block – blocks ERK signaling stimulated by EGF | Potency, µM (doses to about 11.5 µM), for inactives: at the highest dose activity change, negative = inhibition, hits mostly inhibitors | 130,000 tested, 0.41% active | HEK293-V1b, EGF-stimulated phospho-ERK AlphaScreen | AID 1454;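 note: plate controls were stimulated vehicle wells for no effect and unstimulated vehicle basal for full effect; nearly all actives have a fitted effect of over 55% in size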
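Phospho-ERK1/2 measured by AlphaScreen (SureFire) after 5 min 25 nM EGF stimulation of V1b-expressing HEK293 cells preincubated 30 min at 37C with titrated compounds; data scaled to DMSO and EGF controls, Hill-fitted AC50.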
NPSR antag – blocks cAMP signaling of the human neuropeptide S receptor; 220,000 tested, 1% active; Potency, µM (highest dose often 38.3 µM), inactives show at the top dose activity change, negative = inhibition, hits mostly inhibitors; Q6W5P4; CHO-NPSR cells, cAMP TR-FRET, antagonist mode; note: nearly all actives have a fitted effect of over 50% in size
Target sequence (Q6W5P4 whole entry, looked up): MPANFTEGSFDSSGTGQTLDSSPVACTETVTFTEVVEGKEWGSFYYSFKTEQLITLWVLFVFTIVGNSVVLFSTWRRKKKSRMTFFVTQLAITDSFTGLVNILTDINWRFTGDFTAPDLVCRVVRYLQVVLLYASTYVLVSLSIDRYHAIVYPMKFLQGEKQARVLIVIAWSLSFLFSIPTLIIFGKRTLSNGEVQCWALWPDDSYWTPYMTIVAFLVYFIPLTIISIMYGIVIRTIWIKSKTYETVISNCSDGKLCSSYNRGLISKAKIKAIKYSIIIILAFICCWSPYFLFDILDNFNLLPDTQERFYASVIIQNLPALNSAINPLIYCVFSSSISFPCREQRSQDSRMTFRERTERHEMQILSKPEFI
An asterisk follows results filed as active; ? = inconclusive; . = no result shown; ! = not confirmed by another sample; [ ] = remark or other dose. Calls come from the whole dose curve; as a rule, active = well fitted curve in the direction sought with a large enough effect; inconclusive = small, poorly fitted or top-dose-only effect, or another doubt; inactive = no such curve, though single readings can be large; an effect the other way counts as inactive or inconclusive. Unless noted, % is set by controls: 0 for no effect and ±100 for the full control effect; potency is the fitted concentration of half-maximal effect.

SMILES	ERK EGF block	NPSR antag
CCN1C(=O)/C(=C\C=C2/C=CC=CN2CC)SC1=S	25µM*	-56%
Cc1noc(C)c1C(=O)N1CCC2(CC1)CN(c1ccccc1)C2	8%	.
Clc1ncnc2c1oc1ccccc12	.	-17%[46.1 µM]
COc1cc2ncnc(NCc3ccc(Cl)cc3)c2cc1OC	2.2µM*	-32%
CC(=O)c1cccc(NC(=O)Nc2csc3c2CCCC3)c1	25µM*	-40%
Cc1ncc(N=Nc2ccccc2Cl)c(-c2ccccc2)n1	.	-27%[46.1 µM]
N#C/C(=C/c1ccc(N2CCCCC2)o1)c1cccc(F)c1	.	10µM*
CCCn1c(C)nc2c(NCCCCN3CCCC3)nc(C)nc21	6%	.
COc1ccccc1-c1oc2ccccc2c(=O)c1OC	-1%	.
C[C@@H]1C[C@@H]2[C@H]3CCC4=CC(=O)C=C[C@]4(C)[C@]3(F)[C@@H](O)C[C@]2(C)[C@@]1(O)C(=O)CO	4%[25.7 µM]	.
COc1ccc([C@H]2[C@H](C(=O)OC(C)(C)C)N3N=Cc4ccccc4C3C23C(=O)c2ccccc2C3=O)cc1OC (some centres not stated)	-20%[57.5 µM]	7.9µM*
COc1ccccc1-c1ccc2ncnc(N(C)C)c2c1	22%	.
O=C(Nc1ccc(OC(F)F)c(Cl)c1)Nc1ccc2c(c1)OCO2	.	-9%[46.1 µM]
O=C1C(=C(c2ccccc2)c2ccccc2)Nc2ccccc21	.	13µM*
N#Cc1cccc(NC(=O)N2CCCC3(CCN(C(=O)c4cc(C(F)(F)F)cc(C(F)(F)F)c4)CC3)C2)c1	1%	.
Cc1cccc(N2CCN(C(=S)c3ccccc3)CC2)c1	2%[57.5 µM]	-21%
COc1ccc(NC(=O)CCl)cn1	6%[57.5 µM]	-7%
CCc1ccc2n(-c3ccc(OC)cc3)c([S-])c(C(=O)Nc3cc(C)cc(C)c3)[n+]2c1	-5%[57.5 µM]	10µM*
CCCCCCCCCCCCCCC(C(=O)O)C(O)(CC(=O)OC)C(=O)O (configuration not stated)	23%	.
O=C1C(c2c(O)[nH]c3ccccc23)=Nc2ccccc21	?	-15%
COC(=O)C1=C(C)N(CC2CC2)C(=O)N[C@H]1CCc1ccccc1	-4%	.
CNc1ncncc1-c1ccccc1OC	25%	.
COC(=O)c1cc(-c2ccc3c(c2)OCO3)nc2ccccc12	.	-13%[46.1 µM]
C=C(C)C(=O)c1cccs1	0%	.
OC(CNCCc1ccc(C(F)(F)F)cc1)COc1ccc2ccccc2c1 (configuration not stated)	35µM*	-35%
SMILES	ERK EGF block	NPSR antag
COC(=O)C1=C(C(=O)OC)SC(=C2C(=S)C(C)(C)N(C(=O)C3CC3)c3ccccc32)S1	.	13µM*
O=C(Nc1ncc([N+](=O)[O-])s1)c1cccc([N+](=O)[O-])c1	-11%[57.5 µM]	5µM*
CCCC(=O)N1c2ccccc2C(=C2SC(C(=O)OC)=C(C(=O)OC)S2)C(=S)C1(C)C	13µM*	-55%
CCOc1nc(Nc2ccc(OC)cc2)nc(OCC)n1	.	8%[46.1 µM]
CCCCCCCC/C=C\CCCCCCCCOC[C@H](COP(=O)([O-])OCC[N+](C)(C)C)OC(C)=O	-5%	.
NC(=O)c1ccsc1NC(=O)C1CCCN1S(=O)(=O)c1ccc(Cl)cc1 (configuration not stated)	.	-21%[46.1 µM]
Cc1cc(-c2ccc(N=Nc3ccc4c(S(=O)(=O)O)cc(S(=O)(=O)O)c(N)c4c3O)c(C)c2)ccc1N=Nc1ccc2c(S(=O)(=O)O)cc(S(=O)(=O)O)c(N)c2c1O	2%	.
Cc1nc(N/N=C/c2ccccn2)sc1C	-4%	4µM*
COc1ccc2c(c1)C(=O)[C@@H](OC(=O)NS(=O)(=O)c1ccc(C)cc1)[C@H](c1ccc(OC)c(Br)c1)O2	-7%	.
COC(=O)CC[C@@H](C)[C@H]1CC[C@H]2[C@@H]3CC[C@@H]4C[C@H](O)CC[C@]4(C)[C@H]3C[C@H](O)[C@]12C	3%	.
COc1ccc(Nc2nc(OC)nc(N3CCOCC3)n2)cc1	1%	-9%
COc1c(C)cccc1C(=O)NC(=S)Nc1cccc2nsnc12	2%	7.9µM*
O=[N+]([O-])c1ccc(O)c(C=Nc2ccc3nc(-c4ccccc4)[nH]c3c2)c1	2%	-20%
Cc1cc(C)n(-c2nc(Nc3ccccc3C(F)(F)F)nc(-n3nc(C)cc3C)n2)n1	?	0.32µM*
COc1nc(Cl)cn(-c2ccc(C)cc2)c1=O	10%	5%
C[C@@]12CCC(=O)C=C1CC[C@@H]1[C@@H]2[C@H](O)C[C@]2(C)[C@@H]1CC[C@]2(O)C(=O)CO	6%[25.7 µM]	.
CCOC(=O)c1ccc(Cl)c(NC(=O)c2ccc(-c3ccccc3)cc2)c1	.	27%[46.1 µM]
C#CC(=O)N(c1cccc(OC)c1)C(C(=O)NC1CCCC1)c1cccs1 (configuration not stated)	.	4µM*
COc1ccc(CCNCC(O)COc2cccc(Br)c2)cc1 (configuration not stated)	-2%[57.5 µM]	1%
CCN=c1scc(-c2ccc(F)cc2)n1/N=C/c1ccccn1	?	-22%
Cc1ccc(NS(=O)(=O)c2cccc(C(=O)NCC3(N(C)C)CCCCC3)c2)cc1	1%	10µM*
C[N+]1(C)CC[C@@H](OC(=O)[C@@](O)(c2ccccc2)C2CCCC2)C1	0%[25.7 µM]	.
CN1C=C/C(=C\c2cc[n+](C)c3ccccc23)c2ccccc21	3%	13µM*
CCOC(=O)c1sc(=NC(=O)c2ccco2)n(C)c1C	1%	-5%
CC(C)C[C@H](NC(=O)c1nc[nH]c1C(=O)N[C@@H](CCCCNC(=O)OC(C)(C)C)C(=O)OC(C)(C)C)C(=O)OC(C)(C)C	1%[57.5 µM]	10µM*
SMILES	ERK EGF block	NPSR antag
CCCCNc1nc(C)nc2c1nc(C)n2CCC	6%	.
CCOC(=O)/C(C#N)=C/C=C1\C=Cc2ccccc2N1CC	16µM*	-45%
O=C(/C=C/c1cccnc1)c1cc(F)ccc1O	4%[57.5 µM]	16%
Cc1ccc(C(=O)OC[C@H]2O[C@H](Cl)C[C@@H]2OC(=O)c2ccc(C)cc2)cc1	1%	.
CCCCCCCCCCCCCCCCOCC(CO)OC(C)=O (configuration not stated)	-13%	.
CCN1/C(=C/c2ccc3cccc(C)c3[n+]2CC)Sc2ccccc21	.	10µM*
Cc1cccc(Nc2ncnc3nc[nH]c23)c1	28µM*	3%[46.1 µM]
COc1ccc(C2C(C(=O)c3ccco3)=C(O)C(=O)N2c2nnc(C)s2)cc1 (configuration not stated)	5%	?
CN1/C(=C\C=C2/SC(=S)NC2=O)C(C)(C)c2ccccc21	25µM*	?
COc1ccc2nc(N=NC3=C(O)CC(C)(C)CC3=O)sc2c1	1%	-44%
O=C(NC1CCCC1)O[C@@H]1C(=O)c2cc(Br)ccc2O[C@H]1c1ccc2c(c1)OCO2	-4%	.
O=C(/C=C\c1ccco1)Nc1nc(-c2ccccc2)cs1	19%	19%
COC(=O)[C@@]1(Cc2ccc(OC)cc2)[C@@H]2C(=CC(=O)[C@H]2CC(=O)C(=O)N2CCCC2)CN1C(=O)c1ccccc1	-5%	-31%
CC(=O)N[C@H](Cc1c[nH]c2ccccc12)C(N)=O	-29%	.

Source: PubChem
